High-throughput results as filed in PubChem BioAssay.
Shown are actives, neighbours in structure and some others; about 4% of the full set was active somewhere.
TIM10 inh – growth inhibitors of isogenic TIM10 control yeast, primary screen, counter-screen for tim10-1 yeast inhibitor project, luminescence, uHTS | S. cerevisiae TIM10 strain growth, BacTiter-Glo luminescence, 24 h | inhibition, % at 10 µM | actives 1.4% (n = 330,000) | AID 463195, 2010;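 active means inhibition of 40% or more at the single tested concentration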;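 further: wild-type TIM10 isogenic control strain grown at permissive 25 °C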
tim23-1 inh – growth inhibitors of tim23-1 mutant yeast, primary screen, luminescence, uHTS; actives 1.3% (n = 330,000); AID 463212, 2010; inhibition, % at 20 µM; S. cerevisiae tim23-1 growth, BacTiter-Glo luminescence, 24 h;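 active means growth inhibition of the mutant yeast at or above 50%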;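 further: temperature-sensitive mutant grown at 25 °C; plate controls were DMSO-treated mutant yeast for no effect and medium wells lacking yeast for full effect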
NALP3 yeast inh – NALP3 inflammasome inhibitors in reconstituted yeast, primary screen, luminescence, uHTS; Yeast reconstituted NLRP3/ASC/caspase-1, beta-gal luminescence, 24 h; inhibition, % at 10 µM; actives 0.39% (n = 330,000); AID 2825, 2010;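 active means inhibition of 50% or more; inactive means inhibition below 50%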;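 further: plate controls were induced DMSO wells for no effect and uninduced yeast grown without galactose for full effect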
NALP1 yeast inh – NALP1 inflammasome inhibitors in reconstituted yeast, colorimetric, S. cerevisiae, triplicate retest; S. cerevisiae NALP1/ASC/caspase-1 growth, X-gal OD620, 72 h; inhibition, % at 10 µM; actives 0.61% (n = 280,000); AID 2071, 2009; in the data active means inhibition mostly above about 24%, no sharp cut-off; inactive means mostly below about 32%
tim10-1 inh – growth inhibitors of tim10-1 mutant yeast, primary screen, luminescence, uHTS; S. cerevisiae tim10-1 ts strain growth, BacTiter-Glo, 24 h; inhibition, % at 20 µM; actives 2.2% (n = 330,000); AID 463190, 2010;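 active means inhibition of at least 40%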;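 further: mutant grown at 25 °C; 0% = DMSO wells with yeast and 100% = wells holding no yeast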
tim10-1 confirm – growth inhibitors of tim10-1 mutant yeast, confirmation, single concentration, luminescence, S. cerevisiae; S. cerevisiae tim10-1 ts strain growth, BacTiter-Glo, 24 h; shares compounds with tim10-1 inh; inhibition, % at 20 µM; actives 56% (n = 7,400); AID 463213, 2010;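 active means inhibition of yeast growth at or above a set limit in either of two repeat tests at 20 µM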;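 further: tim10-1 mutant grown at permissive 25 °C to find synthetic lethal compounds; 0% = DMSO yeast wells and 100% = medium wells without yeast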
* hit, by the source's call; nt = no result shown.

SMILES	TIM10 inh	tim23-1 inh	NALP3 yeast inh	NALP1 yeast inh	tim10-1 inh	tim10-1 confirm
CCOP(=O)(OCC)/C(=N/OC(=O)c1ccc(Cl)cc1Cl)C(N)=O	10	0	18	-1	15	nt
O=C(c1cccc(COc2ccc(Cl)cc2Cl)c1)N1CCN(c2ccccn2)CC1	33	30	21	9	42*	23
COC(=O)c1ccc(N2CCN(C)CC2)c(NC(=O)c2ccc(-c3ccc(Cl)cc3)o2)c1	7	22	8	2	16	nt
Clc1ccc(Cn2c(-c3cccnc3Cl)nc3ccccc32)cc1	7	31	15	5	43*	26
COc1ccc(-n2cccc2/C=C2\C(=N)N3N=C(C(C)C)SC3=NC2=O)cc1	7	25	-1	-22	40*	26
O=C(O)c1cc2c(ccc3ccccc32)oc1=O	0	10	6	16	1	nt
Cc1cccc(N2CCN(C(=O)c3ccc4ncsc4c3)CC2)c1C	nt	nt	nt	1	nt	nt
O=C1/C(=C/c2ccccc2F)SC(=S)N1CC(=O)N1CCCCC1c1cccnc1 (stereo not given)	24	36	4	10	45*	16
O=C1NCCc2c1[nH]c1c(Cl)ccc(Cl)c21	33	1	29	13	42*	36*
Cc1ccc(/C=N/NC(=O)c2csc(C)c2)o1	13	6	-10	-6	2	nt
COC(=O)C(C)N(C(=O)c1cccc(Cl)c1)c1c(C)cccc1C (stereo not given)	30	35	-23	34	35	nt
COCCn1c(-c2ccc(OC)cc2)c(-c2ccc(OC)cc2)oc1=O	-6	26	23	-20	16	nt
C=CCNC(=S)NNC(=O)c1ccccc1OCC	0	4	10	-24	6	nt
COc1ccc(-c2cn(CCC(=O)O)c(C)n2)cc1	3	17	11	nt	-8	nt
COc1cccc(CNc2nc3nc(C)c(Cl)c(C)n3n2)c1	-3	48	4	13	48*	29*
Cc1cccc(-c2n[nH]c(=S)n2/N=C/c2ccc(C)s2)c1	16	-2	26	25	12	nt
Cc1cc(-c2ccc(C)c(S(=O)(=O)NCc3cccc(Br)c3)c2)on1	-5	31	13	17	41*	-2
Cc1cccc(NC(=S)NNC(=O)c2csc(C(C)C)c2)c1	34	10	10	5	44*	28
Cc1nnc(-c2cnn(C)c2N)n1CCCN1CCOCC1	-1	12	1	15	-1	nt
Cc1cccc(Nc2nc(N)nc(-c3oc4ccccc4c3C)n2)c1	15	41	31	6	42*	10
CC1CCN(S(=O)(=O)c2ccc3ncn(CC(=O)N4CCN(C)CC4)c(=O)c3c2)CC1	2	-3	3	21	-2	nt
CCOC(=O)c1ccc(N=c2ssnc2Cl)cc1	26	29	15	8	41*	40*
COc1ccc(-c2cc3nc4c(c(N5CCC6(CC5)OCCO6)n3n2)CCC4)cc1	32	40	21	8	47*	33*
COc1ccc(Cl)cc1NC(=O)CSc1nc(C)cc(C)n1	-1	30	21	23	41*	17
CC1COC(c2cccn2Cc2ccccc2Cl)=N1 (stereo not given)	15	-1	-66	-25	17	nt
COc1cccc(C(C)NC(=S)NCc2ccc(F)cc2)c1 (stereo not given)	25	24	9	16	42*	-1
C[C@@H](NC(=O)c1[nH]cnc1C(=O)Nc1cccc(Cl)c1)c1ccccc1	20	33	18	nt	29	nt
